Measured values reported in the supplement of paper PMC7801607.

Experiments:
CHO = assay: % viability of CHO cells (MTT); higher = less toxic; conditions: 48 h
In short: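 For 48 h, attached CHO cells (10^6 cells/well, 200 µL, seeded the night before) were kept in fresh medium carrying compound at 2 or 20 µM. A colorimetric tetrazolium (MTT) assay then gave survival as percent viability versus untreated cells.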

HepG2-A16-CD81 = assay: % inhibition of HepG2 viability (CellTiter-Glo); higher = more toxic; conditions: 5 µM
[1] = system: Plasmodium falciparum NF54 stage IV/V gametocytes; assay: % inhibition of gametocyte viability (PrestoBlue); higher = more inhibition; conditions: 48 h
In short: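 Stage IV/V NF54 gametocytes at 2% gametocytaemia and 5% haematocrit (100 µL/well) were treated with compound at 1 or 5 µM and incubated for 48 h at 37 °C under stationary, hypoxic conditions. PrestoBlue (10 µL) was then added for 2 h, and fluorescence at 612 nm was read on 70 µL of transferred supernatant. Percent inhibition of gametocyte viability was normalised to vehicle and kill controls within one run.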

[2] = system: Plasmodium falciparum NF54 asexual blood stage; assay: % inhibition of asexual blood stage proliferation (pLDH); higher = more inhibition; conditions: 72 h
In short: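 Plasmodium falciparum NF54 ring-stage cultures (1% haematocrit, 2% parasitaemia) were incubated with compound at 2 or 20 µM for 72 h at 37 °C under 4% CO2, 3% O2 and 93% N2. Survival was read at 620 nm with the parasite lactate dehydrogenase assay. Results were reported as percent inhibition of asexual proliferation relative to controls.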

[3] = system: Plasmodium falciparum NF54 stage IV/V gametocytes; assay: % inhibition of gametocyte viability (ATP bioluminescence); higher = more inhibition; conditions: 24 h
In short: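 Stage IV/V NF54 gametocytes from density gradients (30,000 per well, 96-well plates) were incubated with compound at 1 or 5 µM for 24 h at 37 °C. A single run supplied percent inhibition of gametocyte viability, based on ATP measured with Promega BacTiter Glo and normalised to control wells.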

[4] = system: Plasmodium falciparum NF54 stage IV/V gametocytes; assay: % inhibition of gametocyte viability (luciferase reporter); higher = more inhibition; conditions: 48 h
In short: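 Stage IV/V gametocytes of the NF54-Pfs16-GFP-Luc line (2% gametocytaemia, 2% haematocrit) were exposed to compound at 1 or 5 µM. Incubation was 48 h at 37 °C, stationary and hypoxic. Luminescence was read on 30 µL lysate plus 30 µL Promega luciferin substrate on a GloMax-Multi+ reader with 10 s integration. Percent inhibition was normalised to DMSO and kill controls from a single run.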

[5] = system: Plasmodium berghei ANKA liver stage in HepG2-A16-CD81; assay: % inhibition of liver stage parasite viability (luciferase); higher = more inhibition; conditions: 5 µM; 48 h
Method: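 Single-concentration screen of the MMV Pandemic Response Box. P. falciparum NF54 asexual blood stages: pLDH assay, 72 h at 37 °C, 2 and 20 µM, n=2. Stage IV/V gametocytes (NF54): luciferase reporter (NF54-Pfs16-GFP-Luc, 48 h), ATP bioluminescence (24 h) and PrestoBlue (48 h) at 1 and 5 µM, n=1. P. berghei liver stage (luciferase in HepG2-A16-CD81, 48 h post infection) at 5 µM, n=4. All normalised to DMSO and kill controls as % inhibition.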
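Wherever % inhibition of HepG2 viability (CellTiter-Glo) is given: HepG2-A16-CD81 hepatoma cells plated as in the liver-stage assay but without sporozoites, with DMSO wells as negative and 25 µM puromycin as positive control.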

Structure (SMILES)	% viability of CHO cells (CHO; 2 µM) [%]	% viability of CHO cells (CHO; 20 µM) [%]	% inhibition of HepG2 viability (HepG2-A16-CD81) [%]	% inhibition of gametocyte viability ([1]; 1 µM) [%]	% inhibition of gametocyte viability ([1]; 5 µM) [%]	% inhibition of asexual blood stage proliferation ([2]; 2 µM) [%]	% inhibition of asexual blood stage proliferation ([2]; 20 µM) [%]	% inhibition of gametocyte viability ([3]; 1 µM) [%]	% inhibition of gametocyte viability ([3]; 5 µM) [%]	% inhibition of gametocyte viability ([4]; 1 µM) [%]	% inhibition of gametocyte viability ([4]; 5 µM) [%]	% inhibition of liver stage parasite viability [5] [%]
CC(C)(C)c1ccc(Oc2ccc(N)cc2)cc1	130	58.8	-4.14	< 0	67	-4.84	55.8	< 0	< 0	66.9	89.3	54.4
NC(=S)N/N=C/c1ncccc1N	111	48.6	-22.6	80.3	91.2	73.5	78.5	< 0	15.5	1.59	5.86	63.5
NC(=O)C(c1ccccc1)(c1ccccc1)[C@H]1CCCN(CCc2ccc3c(c2)CCO3)C1	91.2	-0.304	1.31	33.7	14	-5.36	68.4	< 0	< 0	12	< 0	48.5
CC(=O)Oc1ccccc1C(=O)Nc1ncc([N+](=O)[O-])s1	91.3	111	3.62	14.9	28.5	14.2	71.2	10.5	5	0.222	17.6	65.9
Cc1nc2ccc(Cl)cc2c(-c2ccccc2)c1CC(=O)O	121	61.2	6.38	< 0	< 0	37.6	40.5	< 0	< 0	7.85	13.3	24.5
CCc1cc(Nc2cc(=O)n(CCN3CCN(C(=O)c4ccccc4)CC3)c(=O)[nH]2)ccc1C	93.2	103	-1.38	< 0	23.7	-6.84	61.3	< 0	< 0	< 0	9.16	10.7
Cc1ccc(Oc2ccccc2-c2csc(NC3=NCCCN3)n2)c(C)c1	104	112	13	< 0	< 0	11.5	88.7	< 0	< 0	< 0	< 0	57.6
NC(=O)c1cnc2ccc(S(=O)(=O)c3ccccc3)cc2c1Nc1ccc(O)cc1	228	58.1	6.05	< 0	< 0	29.7	56.5	< 0	< 0	< 0	< 0	53.1
N=C(N)NCCCCC(=O)Nc1cc(C(F)(F)F)cc(NC(=O)c2cc(C(=O)Nc3cc(C(F)(F)F)cc(NC(=O)CCCCNC(=N)N)c3O[C@@H]3CCNC3)ncn2)c1O[C@@H]1CCNC1	120	43	15	< 0	< 0	76.8	114	9.98	39.3	19.3	78.2	35.9
O=C(O)c1ccc(-c2ccc(O[C@H]3O[C@H](CO)[C@@H](O)[C@H](O)[C@@H]3O)cc2)cc1	94	102	-2.59	< 0	3.77	0.633	16.6	< 0	< 0	< 0	12.4	29.4
CC(=O)O[C@H]1C[C@@]2(C)[C@@H](C[C@@H](O)[C@H]3[C@@]4(C)CC[C@@H](O)[C@@H](C)[C@@H]4CC[C@@]32C)/C1=C(\CCC=C(C)C)C(=O)O	108	97.1	-0.207	< 0	2	1.38	9.02	< 0	< 0	< 0	< 0	36.2
Nc1nnnn1CCOc1c2[nH]c3ccc(Cl)cc3c2cc2c1[nH]c1ccc(Cl)cc12	98.6	121	5.71	< 0	< 0	11.9	95.2	< 0	< 0	< 0	31.2	24.1
Nc1cccc(-c2nc(N)nc(NC3Cc4ccccc4C3)n2)c1	96.5	75.1	12.8	< 0	< 0	-7.13	22.3	< 0	< 0	< 0	< 0	-38.1
CC(C)(C)c1ccc(OCCn2nc(C(=O)O)c3ccccc3c2=O)cc1	100	104	1.37	< 0	< 0	4.78	19.9	< 0	< 0	< 0	< 0	3.4
O=C(NCCN1CCCCC1)c1cccc(C(F)(F)F)c1	96.7	-13	1.19	< 0	< 0	16.9	78.6	< 0	2.48	12.3	< 0	20.2
Fc1ccc(-c2nc(-c3c[nH]c4ccc(Br)cc34)[nH]c2-c2ccc(F)cc2)cc1	97.3	-2.96	1.87	< 0	< 0	74	83.7	< 0	< 0	< 0	< 0	27.7
CC(C)Oc1ccc(-n2cnc3cc(/C=C\c4ccc(C(C)(C)O)cc4)ccc32)cc1	113	115	5.08	30.8	32.2	25.6	54.7	< 0	< 0	< 0	< 0	20.4
NS(=O)(=O)c1ccc(NC(=O)NC(c2ccccc2)c2ccccc2)cc1	258	58.6	4.57	< 0	7.57	3.15	82.5	< 0	< 0	< 0	< 0	19.3
